Drawing on the OligoGym collection, this text covers sensor-assay potency score (higher = more potent) for 60 sequences.

Holding throughout (test): pooled miR-30 sensor sort-seq; sequence = guide strand
What all share (details): shRNA

In test [1] the target is PEAR1.
Test [2] addresses PECR.
Test [3] concerns the target PEBP1.
The target of test [4] is PGLYRP2.
The target of test [5] is PION.
In test [6] the target is PKIG.
In test [7] the target is PKD2L1.
Test [8] addresses PKIA.
For test [9], the target named is PKLR.
The target in test [10] is PITPNM3.
The target of test [11] is PLB1.
In test [12] the target is PLA2R1.
The target of test [13] is PLAA.
Test [14] addresses PLCB3.
Note: reference of the scale not given here.

In the case of TTGGTGGTGGTAGTGAAGCTTT, the sensor-assay potency score (higher = more potent) in test [1] was -1.22. Still for that read-out and setting: as for TCCATGTAGCTGCTCTCCCGGG, the figure is -1.66. Turning to TTCAATCTCTCCAACTTACGGG, in [2], the sensor-assay potency score (higher = more potent) was 0.0068. For the sequence TTAAAGGTCTCCTTCATCTTTT, in test [2], the sensor-assay potency score (higher = more potent) is -0.272. As for TAAAATCACATTGTGTACCATT, in [3], the sensor-assay potency score (higher = more potent) is -0.719. In test [4], ATCTCTTAGAGACACTCCTGGC registered a sensor-assay potency score (higher = more potent) of -0.911.

In test [4], ATCTGCAGTGGTGACATCTGGA gave a sensor-assay potency score (higher = more potent) of -0.549.

In turn, TATAGTTCTGAAGCAGTCGCGT displayed a sensor-assay potency score (higher = more potent) in test [5] of -0.318.

In test [5], TTCTTTAGTAGACTGAACTAAA showed a sensor-assay potency score (higher = more potent) of -0.809.

In the case of ATGTCAGGGACCGCATTCCGAC, the sensor-assay potency score (higher = more potent) in test [6] is -1.85. Consider TTGAATATCTTGATCCAGGCGA, for which the sensor-assay potency score (higher = more potent) in test [7] is 0.38.

TTGTTGAAGCTGATGTACTTGA showed a sensor-assay potency score (higher = more potent) in test [7] of -0.253. In test [8], TTTACTGGGTGAACACTTGAGC gave a sensor-assay potency score (higher = more potent) of -0.0975. In [7], TACTTGAATATCTTGATCCAGG had a sensor-assay potency score (higher = more potent) of -0.611. In [7], TTGACTGTGCGGATTTGCCAGG displayed a sensor-assay potency score (higher = more potent) of -0.754. TTTGTTCTGTAGAACTTCGTTG: the sensor-assay potency score (higher = more potent) in [8] was determined as 0.16.

ATCTTCTTCACCTTCTGTCTTG came in with a sensor-assay potency score (higher = more potent) in [8] of -0.736. With TGTCCGGTCACAGGAGATGAAG, the sensor-assay potency score (higher = more potent) in test [6] is -2.03.

With TCACAGCCTCTGAGTCTCCCTG, the sensor-assay potency score (higher = more potent) in [6] is -1.09.

In [6], TAACATCTTGTGGTTACAGTGT had a sensor-assay potency score (higher = more potent) of -0.118.

For TATTGCATTTCTTCTACCTGTT, the sensor-assay potency score (higher = more potent) in test [8] was 0.0658. For the sequence TTGATCATCTCCTTGAGGCGCT, in [9], the sensor-assay potency score (higher = more potent) amounted to 1.07. In [7], TAGTAATAAGCACTGGAGCTTG had a sensor-assay potency score (higher = more potent) of -0.791.

For the sequence TCATCATCTAGGTCGGAGCTAC, the sensor-assay potency score (higher = more potent) in test [8] is -0.746. On the same count and under the same terms, as for TAGAACTTCGTTGTGCATCTTC, the figure is 0.489.

Sequence TTTGATGAAGCACTCCTGCATG came in with a sensor-assay potency score (higher = more potent) in [10] of -0.502. TTGTTGTACTGTGTCTGCCAGA returned a sensor-assay potency score (higher = more potent) in test [7] of -0.963.

The sequence TGGGGCGCTTCCCTCCACCTGT gave a sensor-assay potency score (higher = more potent) in test [6] of -1.57. For TAGTAGAAGATGAAGACGCAGA, in test [7], the sensor-assay potency score (higher = more potent) was -0.533. TCTTGTTGATATCAAGACCTGC returned a sensor-assay potency score (higher = more potent) in [8] of -0.396. As for TTTAACATGATAATGAGCAGGT, the sensor-assay potency score (higher = more potent) in test [8] stood at 0.937. In [6], TCGAGTGCCAGCTCGCCCATGT yielded a sensor-assay potency score (higher = more potent) of -1.07. Sequence ATGGACTTTGCTAAGTCTCTTT registered a sensor-assay potency score (higher = more potent) in test [9] of -0.987. In test [7], TTCAAAGATCTCTGAATCCTGA had a sensor-assay potency score (higher = more potent) of 0.0945. In turn, TTGATTGTCAGCTCTCTCCATA registered a sensor-assay potency score (higher = more potent) in test [6] of -0.293.

TAGATGACAGTTATAGTCTCAG: the sensor-assay potency score (higher = more potent) in [9] is -0.0862. For TAACATGATAATGAGCAGGTTC, in test [8], the sensor-assay potency score (higher = more potent) was found to be 0.186. Sequence TTCAAGGCTAATTCATTGCTGT gave a sensor-assay potency score (higher = more potent) in test [8] of 0.0225.

The sequence TCAGGGACCGCATTCCGACGGC registered a sensor-assay potency score (higher = more potent) in test [6] of -0.897.

TACAGGAAGAATCATCATCTAG registered a sensor-assay potency score (higher = more potent) in [8] of -0.916. In turn, TTGCGCAGGATCATGCGCGAGT gave a sensor-assay potency score (higher = more potent) in [10] of -0.913. As for TTCATCTTCAGGCTTCTTGGGT, in [7], the sensor-assay potency score (higher = more potent) was -0.0602. The sequence TAGGTGTCACTTATCCTGGTGG displayed a sensor-assay potency score (higher = more potent) in [6] of -0.436. On to TATGTGATGCGACCACTGCTGT, for which the sensor-assay potency score (higher = more potent) in [10] was -0.671. In test [6], TTCCTCACGCTCACAGCCTCTG registered a sensor-assay potency score (higher = more potent) of -0.203. The sequence TCTTCGTGGATCTCGATGCTTC showed a sensor-assay potency score (higher = more potent) in [10] of -0.715.

In turn, TTGTTCTGTAGAACTTCGTTGT gave a sensor-assay potency score (higher = more potent) in test [8] of 0.279. Sequence TTACAGTGTCTTGAAAGTGTAC registered a sensor-assay potency score (higher = more potent) in [6] of -0.626. With TTGCCAGCTTCCTTGTCTGGGG, in test [6], the sensor-assay potency score (higher = more potent) is -0.658. In test [11], TACAGATTCGAATCTGTGCAGT gave a sensor-assay potency score (higher = more potent) of -0.43.

In [11], TATTATCTTCCAGTCTTCCTGA had a sensor-assay potency score (higher = more potent) of 0.718.

In test [12], TTTTGTAACAGAATCCACCATG displayed a sensor-assay potency score (higher = more potent) of 0.0446. In the case of TTATTTGAGAATCAACACCTAA, the sensor-assay potency score (higher = more potent) in test [13] is -0.576. With TAAGGTGGTCACATTCTCCAGG, the sensor-assay potency score (higher = more potent) in [11] was found to be 0.024. Take TACTGTGTGGTGACATCGGGGA: in test [11], the sensor-assay potency score (higher = more potent) came to 0.115.

In test [13], TTTTAGATGCAGCTGATCGGTA registered a sensor-assay potency score (higher = more potent) of -0.655. The sequence TTCGTTGAGTCTCGGGTCGCGT returned a sensor-assay potency score (higher = more potent) in [14] of -0.421. In test [14], TTGAATAGCTCCTCAGACCAGA came in with a sensor-assay potency score (higher = more potent) of -0.311.

In [12], TATCACAACCTACTTCTGCAGA displayed a sensor-assay potency score (higher = more potent) of -0.52.

TAAATCTACAGCATTCACTTAC came in with a sensor-assay potency score (higher = more potent) in test [13] of -0.27.
